Laboratory results published in PubChem BioAssay (NCI).
The panel holds about 83,000 compounds, 20% with a hit somewhere; the sample as a whole holds those more often.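 Assay: single dose, 48 h. Readout: percent growth (0 = no net growth; negative = cell death). Active: <10.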 The source made the active and inactive calls.

Assays:
Experiment in all cases: NCI-60 one-dose screen, 48 h (100 = growth as untreated, 0 = no growth, -100 = all killed)
NCI-H23 lung = details: 10 µM unless noted
NCI-H322M lung = details: 10 µM unless noted
NCI-H460 lung = details: 10 µM unless noted
HOP-92 NSCLC = details: 10 µM
NCI-H522 lung = details: 10 µM
A549/ATCC NSCLC = details: 10 µM unless noted
786-0 renal = details: 10 µM unless noted
COLO 205 colon = details: 10 µM unless noted
DU-145 prostate = details: 10 µM unless noted
K-562 leukemia = details: 10 µM unless noted
MALME-3M melanoma = details: 10 µM unless noted
MDA-MB-231 breast = details: 10 µM unless noted
RXF 393 renal = details: 10 µM unless noted
SF-268 CNS = details: 10 µM unless noted
SF-295 CNS = details: 10 µM unless noted
SF-539 CNS = details: 10 µM unless noted
UACC-257 melanoma = details: 10 µM unless noted
M14 melanoma = details: 10 µM unless noted
HOP-62 NSCLC = details: 10 µM unless noted

Measured: growth

CCOC(=O)C1=C(c2ccccc2)NC(=O)NC1CN1C(=O)c2ccccc2C1=O (stereo not given)
inactive: NCI-H23 lung 93.9% | NCI-H322M lung 118% | NCI-H460 lung 105% | HOP-92 NSCLC 72.9% | NCI-H522 lung 108% | A549/ATCC NSCLC 127% | 786-0 renal 102% | COLO 205 colon 116% | DU-145 prostate 105% | K-562 leukemia 50.6% | MALME-3M melanoma 71.2% | MDA-MB-231 breast 108% | RXF 393 renal 116% | SF-268 CNS 93.7% | SF-295 CNS 115% | SF-539 CNS 106% | UACC-257 melanoma 112%

COc1ccc(Cn2cc3c(c2)-c2oncc2CC3)cc1OC
inactive: NCI-H23 lung 16.9% | NCI-H322M lung 22.9% | HOP-92 NSCLC 84.4% | NCI-H522 lung 20.5% | A549/ATCC NSCLC 25.9% | 786-0 renal 22% | DU-145 prostate 10.3% | K-562 leukemia 16.9% | MDA-MB-231 breast 16.9% | SF-268 CNS 33.1% | UACC-257 melanoma 59.2%
active: NCI-H460 lung 1.13% | COLO 205 colon -18.2% | RXF 393 renal 9.09% | SF-539 CNS -21.5%

COC1=C(OC)C(=O)c2ccccc2C1=O
inactive: NCI-H23 lung 81.5% | NCI-H322M lung 107% | NCI-H460 lung 97.4% | HOP-92 NSCLC 95% | NCI-H522 lung 94.8% | A549/ATCC NSCLC 96.9% | 786-0 renal 120% | COLO 205 colon 100% | DU-145 prostate 112% | MALME-3M melanoma 126% | MDA-MB-231 breast 94% | RXF 393 renal 93.2% | SF-295 CNS 108% | SF-539 CNS 102% | UACC-257 melanoma 76.7%

COc1ccc(C2=C/C(=C\c3ccc(Cl)cc3)C(=O)NN2C(=S)NN)cc1
inactive: NCI-H23 lung 92.5% | NCI-H322M lung 102% | NCI-H460 lung 102% | HOP-92 NSCLC 74% | NCI-H522 lung 83.9% | A549/ATCC NSCLC 101% | 786-0 renal 104% | COLO 205 colon 114% | DU-145 prostate 108% | K-562 leukemia 93.9% | MDA-MB-231 breast 96.1% | RXF 393 renal 105% | SF-268 CNS 95.8% | SF-295 CNS 96.3% | SF-539 CNS 111% | UACC-257 melanoma 104% | M14 melanoma 99.5%

CCC(CCCN1C(=O)c2ccccc2C1=O)Nc1cc(OC)cc2c(C)ccnc12 (stereo not given)
active: RXF 393 renal -10.2%
inactive: NCI-H23 lung 117% | NCI-H322M lung 104% | NCI-H460 lung 114% | HOP-92 NSCLC 72.4% | NCI-H522 lung 91.8% | A549/ATCC NSCLC 103% | 786-0 renal 95.9% | COLO 205 colon 104% | DU-145 prostate 86.7% | K-562 leukemia 72.4% | MALME-3M melanoma 111% | MDA-MB-231 breast 81.1% | SF-268 CNS 113% | SF-295 CNS 93.3% | SF-539 CNS 76.5% | UACC-257 melanoma 88.6%

COC(=O)c1cc(Nc2ccc(O)c3c2C(=O)c2c([N+](=O)[O-])ccc(O)c2C3=O)cc(C(=O)OC)c1
active: NCI-H23 lung -20.3% | NCI-H322M lung -2.32% | A549/ATCC NSCLC -50.2% | DU-145 prostate -59.1% | MALME-3M melanoma -51.1% | M14 melanoma -66.5%
inactive: HOP-62 NSCLC 72.8% | NCI-H460 lung 55.7% | 786-0 renal 88.7% | COLO 205 colon 12% | K-562 leukemia 72.9% | MDA-MB-231 breast 90.4% | RXF 393 renal 51.9% | SF-268 CNS 55.1% | SF-539 CNS 84% | UACC-257 melanoma 12.1%

CCOC(=O)C1=C(C(F)(F)F)NC(=O)NC1CN1C(=O)c2ccccc2C1=O (stereo not given)
inactive: NCI-H23 lung 99.3% | NCI-H322M lung 107% | NCI-H460 lung 112% | HOP-92 NSCLC 60.8% | NCI-H522 lung 115% | A549/ATCC NSCLC 115% | 786-0 renal 104% | COLO 205 colon 116% | DU-145 prostate 106% | K-562 leukemia 76.1% | MALME-3M melanoma 113% | MDA-MB-231 breast 100% | RXF 393 renal 106% | SF-268 CNS 103% | SF-295 CNS 104% | SF-539 CNS 100% | UACC-257 melanoma 103%

O=S(=O)(Cc1cccc2c(CS(=O)(=O)c3ccc(Cl)cc3)cccc12)c1ccc(Cl)cc1
inactive: NCI-H23 lung 98% | NCI-H322M lung 86.7% | NCI-H460 lung 72.4% | HOP-92 NSCLC 97.1% | NCI-H522 lung 96.4% | A549/ATCC NSCLC 84.3% | 786-0 renal 119% | COLO 205 colon 83% | DU-145 prostate 91.2% | K-562 leukemia 83.2% | MDA-MB-231 breast 97.3% | RXF 393 renal 109% | SF-268 CNS 92.5% | SF-539 CNS 94.3% | UACC-257 melanoma 107%

O=C1c2cc([N+](=O)[O-])ccc2-c2cc(Cl)c(NC(=O)C(F)(F)F)cc21
inactive: NCI-H23 lung 95.3% | NCI-H322M lung 103% | HOP-62 NSCLC 106% | HOP-92 NSCLC 99.4% | NCI-H522 lung 113% | A549/ATCC NSCLC 108% | 786-0 renal 108% | COLO 205 colon 95.9% | DU-145 prostate 112% | K-562 leukemia 88.6% | MDA-MB-231 breast 109% | RXF 393 renal 87.5% | SF-268 CNS 107% | SF-295 CNS 111% | SF-539 CNS 95.4% | UACC-257 melanoma 128% | M14 melanoma 110%

CCn1cc(C(=O)O)c(=O)c2cc(F)c(N3CCN(S(=O)(=O)c4ccc(Cl)cc4)CC3)cc21
active: NCI-H23 lung -7.07% | NCI-H460 lung 5.92% | HOP-92 NSCLC -4.17% | NCI-H522 lung 8.39% | SF-295 CNS 3.94%
inactive: NCI-H322M lung 45.9% | A549/ATCC NSCLC 14.6% | 786-0 renal 23.7% | COLO 205 colon 12.1% | DU-145 prostate 31.7% | K-562 leukemia 21.4% | MALME-3M melanoma 23.8% | MDA-MB-231 breast 41.1% | RXF 393 renal 13.4% | SF-268 CNS 22.7% | SF-539 CNS 21.7% | UACC-257 melanoma 29% | M14 melanoma 18.9%

CCC(C)C1NC(=O)C(CCCCN)NC(=O)C(CCCCN)NC(=O)C(CC(C)C)NC(=O)C(CCCCN)NC(=O)C(C(C)CC)NC(=O)C(C(C)C)NC(=O)C(C(C)CC)NC(=O)C(CCCCN)NC(=O)C(CCCCN)NC(=O)C(C)NC(=O)C(CCCCN)NC(=O)C(CC(C)C)NC1=O (stereo not given)
inactive: NCI-H23 lung 16.6% | NCI-H322M lung 82% | NCI-H460 lung 14.8% | A549/ATCC NSCLC 20.2% | 786-0 renal 20.8% | DU-145 prostate 25.5% | RXF 393 renal 45.2% | SF-268 CNS 19.5% | SF-295 CNS 27.4% | SF-539 CNS 67.5%
active: HOP-92 NSCLC -9.52% | NCI-H522 lung 9.29% | COLO 205 colon -59.4% | K-562 leukemia 9.18% | MALME-3M melanoma 9.48% | MDA-MB-231 breast -0.123% | UACC-257 melanoma 7.94%

CC(C)(C)C(=O)OCOP(=O)(OCOC(=O)C(C)(C)C)C1CC(O)N(O)C1=O (stereo not given)
active: NCI-H522 lung 8.02% | RXF 393 renal 1.26%
inactive: NCI-H23 lung 21% | NCI-H322M lung 30.5% | HOP-62 NSCLC 35.7% | HOP-92 NSCLC 28.2% | A549/ATCC NSCLC 64.3% | 786-0 renal 14.5% | COLO 205 colon 45% | DU-145 prostate 44.4% | K-562 leukemia 15.2% | MALME-3M melanoma 41.2% | MDA-MB-231 breast 42.7% | SF-268 CNS 13.3% | SF-295 CNS 67% | SF-539 CNS 39.3% | UACC-257 melanoma 63.1% | M14 melanoma 55.6%

CN1CCN(Cc2ccc(NC(=O)c3cncc(C#Cc4c(N)ncc5ccc(F)cc45)c3)cc2C(F)(F)F)CC1
inactive: NCI-H23 lung 30.6% | NCI-H322M lung 27.7% | HOP-62 NSCLC 22.1% | NCI-H522 lung 49.7% | A549/ATCC NSCLC 26.5% | DU-145 prostate 46.2% | SF-268 CNS 35.7% | SF-295 CNS 52.2%
active: HOP-92 NSCLC -22.7% | 786-0 renal -71.9% | K-562 leukemia -33.4% | MALME-3M melanoma -80.7% | MDA-MB-231 breast -38.4% | RXF 393 renal -73.8% | SF-539 CNS -68.2% | UACC-257 melanoma -55.9% | M14 melanoma -73.7%

Cc1c(C(N)=O)sc2c1c(=O)n(Cc1ccccc1)c1nnc(S(C)(=O)=O)n21
inactive: NCI-H23 lung 97.1% | NCI-H322M lung 107% | HOP-62 NSCLC 78.8% | NCI-H460 lung 91.3% | A549/ATCC NSCLC 102% | 786-0 renal 108% | COLO 205 colon 93.8% | DU-145 prostate 101% | MALME-3M melanoma 92.4% | MDA-MB-231 breast 101% | RXF 393 renal 49.3% | SF-268 CNS 96.7% | SF-295 CNS 89.4% | UACC-257 melanoma 80.8% | M14 melanoma 76%

O=C1CSC(c2ccccc2Cl)N1c1nnc(-c2ccncc2)o1 (stereo not given)
inactive: NCI-H23 lung 85.9% | NCI-H322M lung 105% | HOP-62 NSCLC 90.2% | HOP-92 NSCLC 95.9% | A549/ATCC NSCLC 101% | 786-0 renal 93.6% | DU-145 prostate 106% | K-562 leukemia 104% | MALME-3M melanoma 120% | MDA-MB-231 breast 97.7% | RXF 393 renal 101% | SF-268 CNS 99.5% | UACC-257 melanoma 98.2% | M14 melanoma 96.8%
